“And” between values parts separate entries of the source, which are not always exact repeats. Equal values may be shown once. A structure can be active in one record and inactive in another. The source made the active and inactive calls. Rule for the calls: active = hit-call score of the fitted dose curve at least 0.9, where 1 is the maximum; inactive = score below 0.9.
How the values were obtained:
[1] = ATG_PBREM_CIS: Attagene CIS-FACTORIAL HepG2 Assay for human Phenobarbital-responsive Enhancer Module (PBREM) (AID 2282955); conditions: HepG2 PBREM cis-reporter, Attagene multiplexed transcription; actives raise or lower the signal
Summary of the method: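 HepG2, transient MRTU transfection, 24 h dosing; RNA → oligo(dT) RT → PCR → 6-FAM extension → HpaI → CE. Bidirectional fit vs DMSO.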

[2] = target: Paired box protein Pax-6 (Homo sapiens) (UniProt P26367); assay: ATG_Pax6_CIS: Attagene CIS-FACTORIAL HepG2 Assay for human Paired Box 6 (PAX6) (AID 2282956); conditions: HepG2 CIS-FACTORIAL PAX6 reporter transcription, RNA readout; actives raise or lower the signal
Chain of Paired box protein Pax-6 (Homo sapiens) (P26367 whole entry, looked up): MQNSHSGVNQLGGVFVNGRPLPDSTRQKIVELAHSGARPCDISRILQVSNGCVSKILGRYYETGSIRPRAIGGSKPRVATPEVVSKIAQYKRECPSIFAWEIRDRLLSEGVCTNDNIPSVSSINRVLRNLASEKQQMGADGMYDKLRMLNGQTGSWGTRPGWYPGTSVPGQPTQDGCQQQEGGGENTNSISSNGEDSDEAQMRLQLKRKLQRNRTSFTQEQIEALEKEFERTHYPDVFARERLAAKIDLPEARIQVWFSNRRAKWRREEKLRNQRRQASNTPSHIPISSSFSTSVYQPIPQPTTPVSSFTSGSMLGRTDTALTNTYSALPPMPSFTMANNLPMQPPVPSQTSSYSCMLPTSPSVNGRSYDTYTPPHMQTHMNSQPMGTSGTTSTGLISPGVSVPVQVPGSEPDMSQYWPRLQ
Summary of the method: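 HepG2 cells transiently transfected with multiplexed cis-promoter reporter units (endogenous TF activity) were dosed for 24 h. Reporter mRNA was quantified by RT-PCR, 6-FAM labeling, HpaI digestion and capillary electrophoresis; bidirectional fitting versus DMSO baseline.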

[3] = ATG_PXRE_CIS: Attagene CIS-FACTORIAL HepG2 Assay for human Pregnane X Receptor Element (PXRE) (AID 2282957); conditions: HepG2 Attagene CIS-FACTORIAL PXRE reporter, mRNA; actives raise or lower the signal
Summary of the method: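 HepG2 cells transiently transfected with cis-regulated multiple reporter transcription units; endogenous factor activity measured as reporter mRNA 24 h after dosing. RT-PCR, fluorescent primer extension, HpaI digestion, capillary electrophoresis; bidirectional fit versus DMSO baseline.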

[4] = ATG_PPRE_CIS: Attagene CIS-FACTORIAL HepG2 Assay for human Peroxisome Proliferator-activated Response Element (PPRE) (AID 2282958); conditions: HepG2 PPRE cis-element reporter, Attagene transcription factor profiling; actives raise or lower the signal
Summary of the method: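 Transcript-level reporter induction in transfected HepG2 cells after 24 h chemical exposure, quantified by fluorescence from RT-PCR products separated by capillary electrophoresis.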

[5] = ATG_RORE_CIS: Attagene CIS-FACTORIAL HepG2 Assay for human RAR-related Orphan Receptor Element (RORE) (AID 2282959); conditions: HepG2 Attagene cis-factorial RORE reporter, mRNA; actives raise or lower the signal
Summary of the method: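 Multiplexed reporter assay measuring mRNA induction from a cis promoter element in transiently transfected HepG2 cells after 24 h treatment. Detection via RT-PCR and capillary electrophoresis fluorescence; DMSO serves as baseline.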

[6] = ATG_Sox_CIS: Attagene CIS-FACTORIAL HepG2 Assay for human SRY-box transcription factor (SOX) (AID 2282960); conditions: HepG2 Attagene cis-factorial SOX reporter, mRNA; actives raise or lower the signal
Summary of the method: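 Cells were transfected with reporter constructs under cis-regulatory promoters, then exposed to chemicals for 24 h. Reporter transcripts were quantified by fluorescence after RT-PCR and capillary electrophoresis; activity was fitted in both directions against DMSO.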

[7] = target: Transcription factor Sp1 (Homo sapiens) (UniProt P08047); assay: ATG_Sp1_CIS: Attagene CIS-FACTORIAL HepG2 Assay for human Specificity Protein 1 (Sp1) (AID 2282961); conditions: HepG2 Sp1 cis-reporter transcription, actives raise or lower the signal
Chain of Transcription factor Sp1 (Homo sapiens) (P08047 whole entry, looked up): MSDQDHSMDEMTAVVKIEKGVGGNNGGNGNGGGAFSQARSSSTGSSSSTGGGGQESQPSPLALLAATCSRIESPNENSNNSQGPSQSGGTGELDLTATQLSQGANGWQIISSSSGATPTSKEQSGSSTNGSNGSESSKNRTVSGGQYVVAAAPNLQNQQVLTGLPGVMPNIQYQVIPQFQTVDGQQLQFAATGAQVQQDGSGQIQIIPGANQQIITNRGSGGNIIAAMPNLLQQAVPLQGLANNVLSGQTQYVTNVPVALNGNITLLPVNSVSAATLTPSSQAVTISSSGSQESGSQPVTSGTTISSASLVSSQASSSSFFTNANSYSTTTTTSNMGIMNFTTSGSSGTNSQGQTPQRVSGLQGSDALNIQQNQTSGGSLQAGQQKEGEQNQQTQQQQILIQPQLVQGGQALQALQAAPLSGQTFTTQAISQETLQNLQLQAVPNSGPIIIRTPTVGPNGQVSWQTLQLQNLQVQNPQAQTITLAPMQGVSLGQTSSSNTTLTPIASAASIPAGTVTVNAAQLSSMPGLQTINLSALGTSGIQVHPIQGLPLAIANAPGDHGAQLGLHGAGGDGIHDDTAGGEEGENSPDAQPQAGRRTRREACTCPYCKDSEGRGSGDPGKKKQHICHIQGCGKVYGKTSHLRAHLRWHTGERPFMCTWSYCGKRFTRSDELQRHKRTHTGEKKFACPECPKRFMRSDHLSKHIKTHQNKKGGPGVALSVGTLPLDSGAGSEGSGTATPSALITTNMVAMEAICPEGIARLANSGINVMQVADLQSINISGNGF
Summary of the method: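 Measures mRNA induction of an Sp1-linked reporter in HepG2 cells 24 h post-dosing. Multiplexed reporters read by RT-PCR and capillary electrophoresis; DMSO serves as negative control and baseline.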

[8] = ATG_SREBP_CIS: Attagene CIS-FACTORIAL HepG2 Assay for human Sterol Regulatory Element Binding (SREBP) (AID 2282962); conditions: HepG2 Attagene cis-factorial SREBP reporter, mRNA; actives raise or lower the signal
Summary of the method: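 HepG2 cells transiently transfected with multiplexed cis-element reporter units report endogenous transcription factor activity. After 24 h of chemical exposure, reporter mRNA was quantified by RT-PCR, 6-FAM labelling, HpaI digestion and capillary electrophoresis; bidirectional fits used DMSO as baseline.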

[9] = target: Signal transducer and activator of transcription 3 (Homo sapiens) (UniProt P40763); assay: ATG_STAT3_CIS: Attagene CIS-FACTORIAL HepG2 Assay for human Signal Transducer and Activator of Transcription 3 (STAT3) (AID 2282963); conditions: HepG2, Attagene cis-factorial STAT3 reporter transcription; actives raise or lower the signal
Chain of Signal transducer and activator of transcription 3 (Homo sapiens) (P40763 whole entry, looked up): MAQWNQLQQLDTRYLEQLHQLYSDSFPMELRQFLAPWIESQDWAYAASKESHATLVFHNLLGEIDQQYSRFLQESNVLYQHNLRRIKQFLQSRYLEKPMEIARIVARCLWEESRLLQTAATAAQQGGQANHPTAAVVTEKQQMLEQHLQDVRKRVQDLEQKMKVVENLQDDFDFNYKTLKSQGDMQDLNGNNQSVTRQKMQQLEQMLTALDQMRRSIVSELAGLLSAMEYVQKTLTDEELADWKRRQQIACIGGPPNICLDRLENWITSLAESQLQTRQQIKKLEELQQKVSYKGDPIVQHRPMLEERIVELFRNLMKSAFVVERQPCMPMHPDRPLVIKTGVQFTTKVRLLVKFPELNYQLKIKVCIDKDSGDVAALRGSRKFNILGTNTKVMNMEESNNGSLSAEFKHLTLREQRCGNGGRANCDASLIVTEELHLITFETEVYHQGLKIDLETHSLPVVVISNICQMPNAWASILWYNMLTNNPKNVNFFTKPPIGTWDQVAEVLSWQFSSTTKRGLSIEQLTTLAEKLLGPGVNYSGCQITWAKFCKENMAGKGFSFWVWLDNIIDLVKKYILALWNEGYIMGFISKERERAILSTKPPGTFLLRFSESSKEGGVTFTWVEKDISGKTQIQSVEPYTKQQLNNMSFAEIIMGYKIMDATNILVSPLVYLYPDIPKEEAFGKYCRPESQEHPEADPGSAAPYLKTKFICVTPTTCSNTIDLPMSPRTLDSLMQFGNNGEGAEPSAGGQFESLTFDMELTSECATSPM
Summary of the method: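 HepG2 cells transiently transfected with multiple cis-element-driven reporter units report endogenous transcription factor activity. After 24 h compound exposure, reporter mRNA is measured by RT-PCR, 6-FAM labelling, HpaI digestion and capillary electrophoresis. Fitted bidirectionally versus DMSO.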

[10] = ATG_TA_CIS: Attagene CIS-FACTORIAL HepG2 Assay for human TA Basal Promoter (AID 2282964); conditions: HepG2 Attagene CIS-factorial TA basal promoter reporter; actives raise or lower the signal
Summary of the method: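 HepG2 cells transiently transfected with multiple reporter units under cis promoter elements, reporting endogenous transcription factor activity; this endpoint tracks the TA basal promoter as background control. Reporter mRNA after 24 h dosing measured by RT-PCR/capillary electrophoresis; bidirectional fits versus DMSO.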

Compound: CC1=C(/C=C/C(C)=C/C=C/C(C)=C/C(=O)O)C(C)(C)CCC1
- AC50 [1]: 6.62 µM (active)
- outcome [1]: inactive
- AC50 [2]: 42.8 µM (active)
- outcome [2]: inactive
- AC50 [3]: 1.48 µM (active) and 1.26 µM (active)
- AC50 [4]: 43.6 nM (active) and 9.62 µM (active)
- AC50 [5]: 8.89 µM (active)
- outcome [5]: inactive
- AC50 [6]: 51.1 µM (active) and 24.6 µM (active)
- AC50 [7]: 11.9 µM (active)
- outcome [7]: inactive
- outcome [8]: inactive

Compound: c1ccc2c(c1)ccc1ccccc12
- outcome [1]: inactive
- outcome [2]: inactive
- AC50 [3]: 58.4 µM (active)
- outcome [4]: inactive
- outcome [5]: inactive
- outcome [6]: inactive
- outcome [7]: inactive
- outcome [8]: inactive

Compound: CN1CCN(c2ccccc2/C=C2\SCCN(c3ccc(Cl)c(Cl)c3)C2=O)CC1
- outcome [1]: inactive
- outcome [2]: inactive
- AC50 [3]: 2.88 µM (active)
- outcome [4]: inactive
- outcome [5]: inactive
- outcome [6]: inactive
- outcome [7]: inactive
- AC50 [8]: 5.37 µM (active)
- outcome [9]: inactive
- outcome [10]: inactive

Compound: CCCCCCCCCCCCN1CCCC1=O
- outcome [1]: inactive
- outcome [2]: inactive
- AC50 [3]: 4.43 µM (active)
- outcome [4]: inactive
- outcome [5]: inactive
- outcome [6]: inactive
- outcome [7]: inactive
- outcome [8]: inactive
- outcome [9]: inactive

Compound: CC#C[C@]1(O)CC[C@H]2[C@@H]3CCC4=CC(=O)CCC4=C3[C@@H](c3ccc(N(C)C)cc3)C[C@@]21C
- AC50 [1]: 11.5 µM (active) and 4.77 µM (active) and 13 µM (active)
- outcome [1]: inactive
- AC50 [2]: 11.6 µM (active) [middle of 4 runs]
- AC50 [3]: 1.03 µM (active) [middle of 4 runs]
- AC50 [5]: 6.68 µM (active) [middle of 4 runs]
- outcome [6]: inactive
- AC50 [7]: 122 µM (active) and 27.5 µM (active)
- outcome [7]: inactive
- AC50 [8]: 23.9 µM (active) and 91.2 µM (active) and 31.7 µM (active)
- outcome [8]: inactive
- outcome [9]: inactive
- AC50 [10]: 9.11 µM (active) and 8.72 µM (active) and 27.2 µM (active)
- outcome [10]: inactive

Compound: CCCCC[C@H](O)CC(=O)CCc1ccc(O)c(OC)c1
- outcome [1]: inactive
- outcome [2]: inactive
- AC50 [3]: 18.1 µM (active)
- outcome [4]: inactive
- outcome [5]: inactive
- outcome [6]: inactive
- AC50 [7]: 166 µM (active)
- outcome [8]: inactive

Compound: O=C1OC2(c3ccccc31)c1cc(Br)c(O)c(Br)c1Oc1c2cc(Br)c(O)c1Br
- AC50 [1]: 52.2 µM (active)
- outcome [1]: inactive
- outcome [2]: inactive
- AC50 [3]: 25.8 µM (active) and 5.86 µM (active)
- outcome [4]: inactive
- AC50 [5]: 74.9 µM (active) and 46.2 µM (active)
- outcome [6]: inactive
- outcome [7]: inactive
- outcome [8]: inactive
- outcome [9]: inactive
- outcome [10]: inactive

Compound: FC(F)(I)C(F)(F)C(F)(F)C(F)(F)C(F)(F)C(F)(F)I
- outcome [1]: inactive
- AC50 [2]: 16 µM (active)
- outcome [3]: inactive
- outcome [4]: inactive
- outcome [5]: inactive
- outcome [6]: inactive
- outcome [7]: inactive
- outcome [8]: inactive

Compound: CCCCC(CC)COC(=O)CCCCC(=O)OCc1ccccc1 (centres undefined)
- outcome [1]: inactive
- outcome [2]: inactive
- AC50 [3]: 12.4 µM (active)
- outcome [4]: inactive
- outcome [5]: inactive
- outcome [6]: inactive
- outcome [7]: inactive
- outcome [8]: inactive
- outcome [9]: inactive
- outcome [10]: inactive

Compound: O=C(O)c1ccccc1C(c1ccc(O)cc1)c1ccc(O)cc1
- outcome [1]: inactive
- outcome [2]: inactive
- AC50 [3]: 44.9 µM (active) [middle of 4 runs]
- outcome [4]: inactive
- outcome [5]: inactive
- outcome [6]: inactive
- outcome [7]: inactive
- outcome [8]: inactive

Compound: CC(=O)NC1(c2cccc(F)c2)CCN(CC[C@@]2(c3ccc(Cl)c(Cl)c3)CN(c3ccccc3)C(=O)CO2)CC1
- AC50 [1]: 56.2 µM (active)
- AC50 [2]: 26 µM (active)
- AC50 [3]: 1.42 µM (active)
- AC50 [4]: 55.6 µM (active)
- AC50 [5]: 50.2 µM (active)
- AC50 [6]: 55.9 µM (active)
- AC50 [7]: 44.4 µM (active)
- AC50 [8]: 8.79 µM (active)

Compound: c1ccc2cc3c(ccc4ccccc43)cc2c1
- outcome [1]: inactive
- outcome [2]: inactive
- AC50 [3]: 8.53 µM (active) and 20.8 µM (active)
- outcome [3]: inactive
- AC50 [5]: 1.44 µM (active)
- outcome [5]: inactive
- outcome [6]: inactive
- outcome [7]: inactive
- outcome [8]: inactive
- outcome [9]: inactive

Compound: CCCCCCCCCCCCc1ccccc1S(=O)(=O)O
- outcome [1]: inactive
- outcome [2]: inactive
- AC50 [3]: 4.41 µM (active)
- outcome [4]: inactive
- outcome [5]: inactive
- outcome [6]: inactive
- outcome [7]: inactive
- outcome [8]: inactive

Compound: NCC(F)(F)C(F)(F)C(F)(F)C(F)(F)C(F)(F)C(F)(F)C(F)(F)F
- outcome [1]: inactive
- outcome [2]: inactive
- outcome [3]: inactive
- outcome [4]: inactive
- outcome [5]: inactive
- outcome [6]: inactive
- outcome [7]: inactive
- outcome [8]: inactive
- outcome [9]: inactive

Compound: CC[C@H](c1ccc(O)cc1)[C@@H](CC)c1ccc(O)cc1
- outcome [1]: inactive
- outcome [2]: inactive
- AC50 [3]: 3.02 µM (active) [middle of 4 runs]
- outcome [4]: inactive
- outcome [5]: inactive
- outcome [6]: inactive
- outcome [7]: inactive
- outcome [8]: inactive

Compound: CCOC(=O)CC(O)(CC(=O)OCC)C(=O)OCC
- outcome [1]: inactive
- outcome [2]: inactive
- AC50 [3]: 50.4 µM (active)
- outcome [3]: inactive
- outcome [5]: inactive
- outcome [6]: inactive
- outcome [7]: inactive
- outcome [8]: inactive

Compound: CC(C)(C)c1cc(C(C)(C)C)c(O)c(C(C)(C)C)c1
- outcome [1]: inactive
- outcome [2]: inactive
- AC50 [3]: 3.08 µM (active) and 6.33 µM (active)
- AC50 [4]: 416 nM (active) and 8.82 µM (active)
- outcome [5]: inactive
- outcome [6]: inactive
- AC50 [7]: 80.6 µM (active)
- outcome [7]: inactive
- AC50 [8]: 11.7 µM (active)
- outcome [8]: inactive
- outcome [10]: inactive

Reference: PubChem BioAssay (EPA / NIEHS)
